# An excerpt weighted towards active compounds, which were near 21% of everything screened.
# DRD3 antagonist: D3 dopamine receptor (human) antagonism | D3R cells, DiscoveRx beta-arrestin luminescence, antagonist mode; hits give low values | AID 652054 | max response, negative = inhibition, % | 360,000 compounds, 2.5% hits; in the data active means max response below about -50%; inconclusive means no clear call, values can overlap the other calls; further: on the % scale 0 is the no-effect control and ±100 the full control effect
# Target sequence (P35462 whole entry, looked up): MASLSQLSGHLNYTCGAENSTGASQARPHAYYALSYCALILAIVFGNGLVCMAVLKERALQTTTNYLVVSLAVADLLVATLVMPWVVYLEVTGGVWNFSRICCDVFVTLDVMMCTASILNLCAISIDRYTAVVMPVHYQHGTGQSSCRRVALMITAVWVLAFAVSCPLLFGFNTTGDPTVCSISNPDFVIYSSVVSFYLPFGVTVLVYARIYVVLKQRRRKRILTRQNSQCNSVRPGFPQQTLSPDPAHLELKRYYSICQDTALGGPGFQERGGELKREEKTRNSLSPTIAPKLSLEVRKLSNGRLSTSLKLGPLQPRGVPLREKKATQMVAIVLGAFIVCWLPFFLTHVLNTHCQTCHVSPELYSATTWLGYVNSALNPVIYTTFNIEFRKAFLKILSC
#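 Cells expressing the human receptor were seeded at 1500 cells/well, incubated overnight at 37 degrees C in 5% CO2, then exposed to library compounds with dopamine controls for 90 minutes at 37 degrees C before luminescent detection.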
# IL-1B inflam inh: inhibitors of inflammasome signaling (IL-1 beta secretion); THP-1 LPS/ATP IL-1B secretion, AlphaLISA, 16 h; hits give low values; activity change, % at 57.5 µM; 360,000 compounds, 4.7% hits; in the data active means activity change below about -50%; inconclusive means mostly about -30% to -49%; further: on the % scale 0 is the no-effect control and ±100 the full control effect
#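 Secreted IL-1B measured by AlphaLISA bead assay after 16 h compound exposure of THP-1 cells; compounds (final up to 57.5 uM) added 1 h before LPS (250 ng/mL) and ATP (1.25 mM) stimulation; lower signal means less secretion.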
# D3 ag: agonists of human D3 dopamine receptor; P35462; D3R DiscoveRx beta-arrestin cells, luminescence, 90 min; max activation, %; 410,000 compounds, 0.58% hits; AID 652048; in the data active means max activation above about 30%; further: 0% is about no effect
#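 Agonist mode: compounds and dopamine controls were applied to plated cells for 90 min at 37 degrees C after an overnight attachment at 1500 cells/well. Luminescent read-out followed 30 - 60 minutes at room temperature with DiscoveRx detection reagent.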
# TDP1 cell CPT: DT40-hTDP1 cell growth loss with CPT. chicken DT40 Tdp1-/-;hTDP1 cells + 20 nM CPT, ATP luminescence, 48 h. Potency, µM (titrated, usually from 46.2 µM), without a hit: at the highest dose activity change, negative = growth inhibition, most hits filed as inhibitors. 420,000 compounds, 12% hits. AID 686979; further: potency means the concentration at half of the fitted maximal effect; on the % scale 0 is the no-effect control and ±100 the full control effect; nearly all actives have a fitted effect of over 55% in size
#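 Chicken DT40 Tdp1-/- cells stably complemented with human TDP1 were seeded at 400 cells/well in medium containing 20 nM camptothecin, exposed to pin-transferred compounds, and grown at 37 °C for at least 48 hr. Viability was read as ATP luminescence.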
# ClpP mod: qHTS Assay for Activators of ClpP | ATP-dependent Clp protease proteolytic subunit (Bacillus subtilis (strain 168)), P80244 | purified B. subtilis ClpP, FRET peptide cleavage, 20 min | Potency, µM (titrated, usually from 57.5 µM), without a hit: at the top dose activity change, negative = active | 340,000 compounds, 1.9% hits | AID 651965, 2013; active means well fitted falling curve with a large enough effect; inconclusive means small, poorly fitted or top-dose-only effect; inactive means no such curve, though single readings can be large or run the other way; further: potency means the concentration at half of the fitted maximal effect; the source files actives as falling curves though it sought activators and does not explain the sign; nearly all actives have a fitted effect of over 65% in size
# Target sequence (P80244 whole entry, looked up): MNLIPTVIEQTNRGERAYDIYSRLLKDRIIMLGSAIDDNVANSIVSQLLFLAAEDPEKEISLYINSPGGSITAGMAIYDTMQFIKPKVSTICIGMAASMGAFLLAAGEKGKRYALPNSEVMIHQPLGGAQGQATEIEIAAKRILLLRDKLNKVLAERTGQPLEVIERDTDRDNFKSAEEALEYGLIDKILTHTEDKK
#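 Buffer: 100 mM Tris/HCl pH8, 100 mM KCl, 0.05% low protease BSA, 2.5% glycerol, 0.01% Tween-20. ClpP 10 microg/mL final; 20 min RT; delta FRET normalized to ADEP and DMSO controls.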
# DT40 TDP1 no CPT: qHTS for Inhibitors of human tyrosyl-DNA phosphodiesterase 1 (TDP1): qHTS in cells in absence of CPT | DT40 Tdp1-/- hTDP1 cells, no CPT, ATP luminescence, 48 h | Potency, µM (series often up to 46.2 µM), inactives show at the top dose activity change, negative = growth inhibition, most hits filed as inhibitors | 420,000 compounds, 15% hits | AID 686978, 2013; further: potency means the concentration at half of the fitted maximal effect; on the % scale 0 is the no-effect control and ±100 the full control effect; nearly all actives have a fitted effect of over 55% in size
#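 No-CPT arm: Tdp1-/-;hTDP1 DT40 cells (400/well) plus compounds, incubated ≥48 hr at 37 °C. Readout CellTiter-Glo luminescence.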
# An asterisk follows results filed as active; ? = inconclusive; . = not tested or not shown. Unless noted, the call rests on the fitted dose curve; in most records, active means well fitted inhibition curve with a large enough effect; inconclusive means small, poorly fitted or top-dose-only effect; inactive means flat fitted curve, though single readings scatter.
SMILES,DRD3 antagonist,IL-1B inflam inh,D3 ag,TDP1 cell CPT,ClpP mod,DT40 TDP1 no CPT
COc1ccc(NC2CCCN(C(=O)c3ccc4nccnc4c3)C2)cc1OC (centres undefined),11,9,-1,-12%,1%,2%
CCOc1ccccc1C(=O)Nc1ccc(C(=O)c2ccccc2)cc1,9,-2,7,23µM*,-2%,?
COc1cccc(C(=O)N2N=C(c3ccccn3)CC2(O)C(F)(F)F)c1 (centres undefined),-30,123,-1,21µM*,-1%,4.6µM*
CCC(NC(=O)c1cccc(Cn2cc([N+](=O)[O-])cn2)c1)c1ccc(C(C)C)cc1 (centres undefined),-53*,-13,-20,-19%,-2%,-20%
CC12CCC(=O)N1C(C(=O)N1CCN(c3ccccc3)CC1)CS2 (centres undefined),1,1,6,3%,-1%,-3%
N=C1C(c2nc3ccccc3[nH]2)=C(O)CN1C1CCCCC1,-20,-17,-19,-10%,-2%,?
Cc1cc(C)cc(C(=O)Nc2c(C(=O)Nc3ccccc3F)oc3ccccc23)c1,.,.,-10,?,13µM*,-36%
Clc1ccc(-n2c(Cc3ccccc3)nnc2SCc2nc(-c3cccs3)no2)cc1,.,.,-5,?,1%,?
Nc1ncnc2c1ncn2[C@@H]1O[C@H](CNCc2ccccc2OC2OC(CO)C(O)C(O)C2O)[C@@H](O)[C@H]1O (some centres undefined),-10,6,12,6%,3%,-4%
Fc1ccc(-n2cc(-c3ccccc3)c3c(NN4CCOCC4)ncnc32)cc1,-7,-73*,-19,?,-4%,23µM*
C[C@@H](C(=O)NC1CCN(Cc2ccccc2)CC1)N1C(=O)N2CCc3c([nH]c4ccccc34)[C@@]2(C)C1=O,-20,-18,-38,23µM*,-3%,?
Cc1ccc(S(=O)(=O)NC(=O)Nc2cccc(S(=O)(=O)N(C)C)c2)cc1,13,4,3,-19%,-3%,-12%
O=S(=O)(c1ccc(Cl)cc1Cl)n1ccnc1,.,.,1,-5%,1%,-14%
Cc1ccc(-c2cn(-c3ccc(Cl)cc3)c(S(=O)(=O)CC(=O)Nc3ccccc3)n2)cc1,.,.,1,26µM*,-2%,?
Cc1ccc(-c2cccc(C3CC=CC4C3C(=O)N(Cc3ccccc3)C4c3ccc(C(F)(F)F)cc3)c2)cc1 (centres undefined),-10,47,-11,13µM*,-15%,13µM*
CCN1C(C(=O)c2ccccc2)=C(OC(=O)C(C)C)c2ccccc2S1(=O)=O,.,.,-26,6.5µM*,1%,5.2µM*
Cc1[nH]c2ccccc2c1/C=C/c1cc[n+](C)cc1,-9,9,-21,0.65µM*,2%,0.92µM*
CCOc1ccc(OCc2cccc(C(=O)O)c2)cc1,0,8,0,15µM*,-1%,8.2µM*
COC(=O)c1ccc(Cn2cnc3c(Cl)ncnc32)cc1,1,-94*,2,?,.,?
COc1ccc2[nH]c(=O)c(CNc3cc(C)ccc3C)cc2c1,15,-16,-1,15µM*,.,15µM*
C=Cc1ccc(Cn2nc(-c3ccc(C)cc3)ccc2=O)cc1,4,-79*,10,?,-14%,?
COc1ccc(CNCC(O)(c2ccccc2)c2ccc(F)cc2)cc1OC (centres undefined),-25,-88*,-11,?,.,15µM*
CCCc1nc(SCC(=O)N2CCCc3ccccc32)c2c(=O)n(C)c(=O)n(C)c2n1,41,59,4,26µM*,-2%,23µM*
CCOC(=O)N1CCN(C(=O)c2cn(C)c3ccc(S(=O)(=O)N4CCC(C)CC4)cc3c2=O)CC1,13,-11,16,3%,.,-16%
CN(Cc1ccco1)c1nc(-c2ccoc2)nc2ccccc12,.,.,.,?,.,-25%
SMILES,DRD3 antagonist,IL-1B inflam inh,D3 ag,TDP1 cell CPT,ClpP mod,DT40 TDP1 no CPT
CC1(C)CC(=O)C2=C(C1)N(c1cccnc1)C(N)=C(C#N)C2c1cccs1 (centres undefined),3,0,7,5%,-4%,-2%
COc1ccc(C(=S)N2CCOCC2)cc1OC(=O)c1cc(OC)c(OC)c(OC)c1,-2,41,-5,7%,.,1%
CC(C)OCCCN1C(=O)c2[nH]nc(-c3ccccc3O)c2C1c1cccc(Cl)c1 (centres undefined),56,?,-1,18µM*,0%,23µM*
CCC(=O)Nc1cccc(C2=NN(c3ccccc3)C(c3ccc(OC)cc3)C2)c1 (centres undefined),-3,-10,-1,-30%,3%,?
COc1cccc2[nH]c3c(Cl)ncnc3c12,-19,.,-5,-20%,16µM*,?
O=C(Nc1ccc(Br)cn1)c1cccc(-c2cc3ccccc3oc2=O)c1,19,17,2,?,14µM*,?
COc1ccc(Cl)cc1NC(=O)CSc1nnc(CNC(=O)c2cccs2)o1,2,31,-5,5%,1%,1%
CNc1nc(Cl)c(SC)c(NCc2cccc(OC)c2)n1,5,37,-4,?,.,23µM*
Cc1nc(-c2ccc(F)cc2)sc1CCNC(=O)c1ccco1,.,.,-9,?,-11%,?
CCc1sc(C(=O)Nc2ccc(NC(C)=O)cc2)cc1C,-4,?,-7,0%,3%,-19%
Oc1ccc(Br)cc1C=Nc1ccc2c3c(cccc13)CC2,-54*,18,-6,-3%,32µM*,-10%
